# Data as given in PubChem BioAssay.
# Calls of active or inactive are those of the source. Unless noted, how the calls were made is not given here.
# Columns and labels:
# [1] = compounds binding Alexa647 anti-His antibody – biochemical, small-molecule microarray, 635 nm fluorescence, artefact control for SMM control protein annotation, primary screen (AID 1128); conditions: higher = more signal;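 further: score merges feature fluorescence with signal-to-noise for each printed compound spot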
# [2] = tested on: Human papillomavirus type 1a E7 protein (residues 1-88); assay: HPV1a E7 small-molecule binders, primary screen, biochemical, small-molecule microarray, residues 1-88, 635 nm (AID 1129); conditions: small-molecule microarray binding, fluorescence 635 nm; higher = more signal
# [3] = molecular target: Focal adhesion kinase 1 (Homo sapiens) (UniProt Q05397); assay: PTK2 protein binding on printed compound slides – biochemical, small-molecule microarray, 635/667 nm fluorescence, BSA, DTT, primary screen (AID 1130); conditions: 635 nm fluorescence, higher = more signal;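 further: composite of spot emission at 667 nm and signal to noise over triplicate slides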
# Focal adhesion kinase 1 (Homo sapiens), sequence (Q05397 whole entry, looked up): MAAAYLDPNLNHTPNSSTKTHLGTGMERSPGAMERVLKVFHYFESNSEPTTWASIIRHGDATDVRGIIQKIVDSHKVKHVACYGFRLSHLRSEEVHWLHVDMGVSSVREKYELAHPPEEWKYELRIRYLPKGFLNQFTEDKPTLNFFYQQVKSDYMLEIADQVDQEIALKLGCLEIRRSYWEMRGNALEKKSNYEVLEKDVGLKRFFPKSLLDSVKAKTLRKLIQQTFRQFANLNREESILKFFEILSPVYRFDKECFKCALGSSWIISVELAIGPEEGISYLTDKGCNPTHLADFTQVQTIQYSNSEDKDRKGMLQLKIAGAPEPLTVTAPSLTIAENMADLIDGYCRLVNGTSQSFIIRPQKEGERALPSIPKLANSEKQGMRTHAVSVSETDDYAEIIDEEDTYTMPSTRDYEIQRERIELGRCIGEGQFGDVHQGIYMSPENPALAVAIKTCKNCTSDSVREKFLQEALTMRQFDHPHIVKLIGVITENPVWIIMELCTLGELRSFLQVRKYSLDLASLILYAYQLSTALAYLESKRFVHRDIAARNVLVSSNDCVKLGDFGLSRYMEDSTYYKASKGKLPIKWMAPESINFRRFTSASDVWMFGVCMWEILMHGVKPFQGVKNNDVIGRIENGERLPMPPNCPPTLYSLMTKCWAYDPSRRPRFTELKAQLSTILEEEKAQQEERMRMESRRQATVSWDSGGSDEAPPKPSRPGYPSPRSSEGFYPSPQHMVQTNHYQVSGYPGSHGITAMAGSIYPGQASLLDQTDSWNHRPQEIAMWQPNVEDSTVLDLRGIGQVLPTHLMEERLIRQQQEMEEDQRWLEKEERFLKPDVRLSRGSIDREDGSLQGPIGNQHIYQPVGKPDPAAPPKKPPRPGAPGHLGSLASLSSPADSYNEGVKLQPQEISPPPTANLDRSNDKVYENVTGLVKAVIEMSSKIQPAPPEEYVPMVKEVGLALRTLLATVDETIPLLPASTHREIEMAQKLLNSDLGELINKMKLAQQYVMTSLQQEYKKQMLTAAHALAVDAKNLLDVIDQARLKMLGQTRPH
# [4] = tested on: Fibrinogen (Alexa647-labelled); assay: Alexa647-fibrinogen binding to printed small molecules – biochemical, small-molecule microarray, 635/667 nm fluorescence, artefact control for SMM control-protein annotation, profiling panel (AID 1131); conditions: fibrinogen-A647 binding fluorescence, higher = more signal;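 further: z-score merges 667 nm fluorescence with per-spot signal-to-noise over triplicate slides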
# [5] = molecular target: Follistatin (Homo sapiens) (UniProt P19883); assay: FST protein binding to printed compounds – biochemical, small-molecule microarray, 635/667 nm fluorescence, primary screen (AID 1132); conditions: 635 nm fluorescence, higher = more signal
# Follistatin (Homo sapiens), sequence (P19883 whole entry, looked up): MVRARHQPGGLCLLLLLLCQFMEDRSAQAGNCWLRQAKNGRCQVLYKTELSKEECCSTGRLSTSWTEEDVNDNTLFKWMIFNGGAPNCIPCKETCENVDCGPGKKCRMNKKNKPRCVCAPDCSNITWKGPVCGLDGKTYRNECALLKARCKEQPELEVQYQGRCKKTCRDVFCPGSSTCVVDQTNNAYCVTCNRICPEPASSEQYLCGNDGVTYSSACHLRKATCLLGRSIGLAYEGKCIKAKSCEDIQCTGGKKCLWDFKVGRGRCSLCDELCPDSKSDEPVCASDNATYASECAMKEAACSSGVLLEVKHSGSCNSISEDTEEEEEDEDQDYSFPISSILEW
# [6] = molecular target: Fibroblast growth factor 2 (Homo sapiens) (UniProt P09038); assay: basic fibroblast growth factor binding to printed compounds – biochemical, small-molecule microarray, 635/667 nm fluorescence, primary screen (AID 1133); conditions: FGF2, fluorescence 635/667, higher = more signal
# Fibroblast growth factor 2 (Homo sapiens), sequence (P09038 whole entry, looked up): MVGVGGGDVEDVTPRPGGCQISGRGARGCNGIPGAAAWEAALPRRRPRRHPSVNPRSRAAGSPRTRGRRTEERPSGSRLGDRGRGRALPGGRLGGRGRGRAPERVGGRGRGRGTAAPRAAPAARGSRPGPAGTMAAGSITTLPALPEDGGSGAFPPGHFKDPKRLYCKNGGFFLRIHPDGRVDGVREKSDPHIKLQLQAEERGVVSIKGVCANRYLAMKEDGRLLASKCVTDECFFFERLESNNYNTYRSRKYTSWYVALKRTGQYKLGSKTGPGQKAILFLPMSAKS
# [7] = JC-1 mitochondrial potential readout, lung cancer cells – cell-based, A549, JC-1 fluorescence, basal, 24 h, 100 nL, profiling panel (AID 1138); conditions: higher = more signal;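 further: A549 lung adenocarcinoma cells under basal conditions with no added stimulus; test concentration not given here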
# Lefty1 = Lefty1 protein binding to printed compounds – biochemical, small-molecule microarray, 635/667 nm fluorescence, primary screen (AID 1139); conditions: fluorescence 635/667, higher = more signal
# [8] = tested on: wheat germ agglutinin (Triticum aestivum), Alexa647-labelled; assay: Alexa647-WGA lectin binding to printed small molecules – biochemical, small-molecule microarray, 635/667 nm fluorescence, artefact control for SMM control-protein annotation, profiling panel (AID 1140); conditions: WGA-A647 binding, 635 nm fluorescence, higher = more signal;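 further: score merges 667 nm feature emission with signal to noise over triplicate slides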
# [9] = molecular target: Luciferin 4-monooxygenase (Photinus pyralis) (UniProt P08659); assay: inhibition of purified Photinus pyralis luciferase – biochemical, luminescence, purified enzyme, 2006 set, primary screen (AID 1141); conditions: purified firefly luciferase, SteadyGlo luminescence, 30 min; higher = more signal, called active from +8 up or from −8 down;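 further: cell-free assay with purified firefly luciferase at 100 ng per well in PBS; test concentration not given here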
# Luciferin 4-monooxygenase (Photinus pyralis), sequence (P08659 whole entry, looked up): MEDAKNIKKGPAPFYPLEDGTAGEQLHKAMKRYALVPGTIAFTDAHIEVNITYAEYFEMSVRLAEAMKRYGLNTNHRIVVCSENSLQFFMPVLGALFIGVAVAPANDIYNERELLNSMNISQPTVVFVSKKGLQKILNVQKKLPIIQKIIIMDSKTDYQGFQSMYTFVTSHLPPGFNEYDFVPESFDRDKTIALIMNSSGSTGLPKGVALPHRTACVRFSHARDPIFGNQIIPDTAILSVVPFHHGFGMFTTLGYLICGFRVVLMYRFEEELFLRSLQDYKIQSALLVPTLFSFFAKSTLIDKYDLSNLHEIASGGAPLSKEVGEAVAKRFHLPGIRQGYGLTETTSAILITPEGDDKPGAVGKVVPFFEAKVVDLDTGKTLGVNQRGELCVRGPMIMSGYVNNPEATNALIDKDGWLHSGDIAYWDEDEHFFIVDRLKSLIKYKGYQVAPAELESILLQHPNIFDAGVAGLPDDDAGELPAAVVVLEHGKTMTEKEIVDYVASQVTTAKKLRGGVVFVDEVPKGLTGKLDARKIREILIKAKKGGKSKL
# [10] = tested on: Wnt5a (protein binding on small-molecule microarray); assay: small molecules binding Wnt5a protein – biophysical, small-molecule microarray, 635/667 nm fluorescence, primary screen (AID 1142); conditions: 635 nm fluorescence, higher = more signal;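 further: fluorescence read at 667 nm with signal to noise per printed feature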
# [11] = ATP-based viability of Huh7 replicon cells – cell-based, CellTiter-Glo luminescence, basal, 48 h, cytotoxicity control for HCV replication inhibitor project, primary screen (AID 1143); conditions: higher = more signal, called active from +8 up or from −8 down;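 further: Huh7 hepatoma cells carrying a hepatitis C replication reporter with no stimulus; test concentration not given here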
# [12] = Pseudomonas biofilm growth suppression – PAO1 strain, BacTiter-Glo luminescence, LB-PBS, primary screen (AID 1144); conditions: P. aeruginosa PAO1 biofilm, 12 h, higher = more signal
# [13] = basal CRE-LacZ reporter activity in PC12 – cell-based, unstimulated, primary screen (AID 1145); conditions: no forskolin, luminescence, 4.5 h, higher = more signal, called active from +8 up or from −8 down
# [14] = forskolin-driven CRE-LacZ activity in PC12 – cell-based, CRE-LacZ reporter, forskolin-stimulated, primary screen (AID 1146); conditions: luminescence, 4.5 h, higher = more signal, called active from +8 up or from −8 down;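 further: PC12 cells with 6xCRE LacZ reporter stimulated by forskolin 10 µM; beta-galactosidase reporter signal reflecting CREB driven transcription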
# [15] = molecular target: Streptavidin (Streptomyces avidinii) (UniProt P22629); assay: compounds binding control protein streptavidin – biophysical, small-molecule microarray, 635/667 nm fluorescence, artefact control for SMM compound annotation, primary screen (AID 1147); conditions: higher = more signal;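 further: signal reflects streptavidin binding to arrayed compounds as a control protein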
# Streptavidin (Streptomyces avidinii), sequence (P22629 whole entry, looked up): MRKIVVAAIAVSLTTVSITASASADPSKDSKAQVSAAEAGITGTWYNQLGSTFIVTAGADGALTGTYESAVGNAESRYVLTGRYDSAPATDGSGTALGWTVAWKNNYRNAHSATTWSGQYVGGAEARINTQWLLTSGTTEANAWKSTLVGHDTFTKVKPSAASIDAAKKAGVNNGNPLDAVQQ
# [16] = probe aInhba binding on compound microarray – biochemical, small-molecule microarray, 635/667 nm fluorescence, primary screen (AID 1148); conditions: higher = more signal;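 further: score merges 667nm spot fluorescence with signal-to-noise for antibody binding to printed compounds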
# Torsin-1A (Homo sapiens) [17] = molecular target: Torsin-1A (Homo sapiens) (UniProt O14656); assay: TOR1A wild-type binding on microarray – cell lysate, small-molecule microarray, lysate, 635/667 nm, primary screen (AID 1149); conditions: COS7 hTOR1A-WT lysate, 635 nm fluorescence, higher = more signal
# Torsin-1A (Homo sapiens), sequence (O14656 whole entry, looked up): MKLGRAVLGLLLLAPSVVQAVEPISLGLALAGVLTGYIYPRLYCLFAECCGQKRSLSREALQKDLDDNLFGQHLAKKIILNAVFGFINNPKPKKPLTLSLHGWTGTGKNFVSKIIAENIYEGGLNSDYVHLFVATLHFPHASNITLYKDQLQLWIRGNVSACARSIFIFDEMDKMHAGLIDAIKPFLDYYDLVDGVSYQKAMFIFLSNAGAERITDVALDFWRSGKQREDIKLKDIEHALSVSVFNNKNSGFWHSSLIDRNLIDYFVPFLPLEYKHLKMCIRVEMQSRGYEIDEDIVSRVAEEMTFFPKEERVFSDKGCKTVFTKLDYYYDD
# Torsin-1A (Homo sapiens) [18] = molecular target: Torsin-1A (Homo sapiens) (UniProt O14656); assay: torsin A mutant lysate binding on microarrays – cell lysate, small-molecule microarray, COS7 lysate, 635/667 nm fluorescence, primary screen (AID 1150); conditions: COS7 hTOR1A mutant lysate, 635 nm fluorescence, higher = more signal;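 further: score pools 667 nm emission and signal to noise measuring lysate protein binding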
# [19] = tested on: Sonic hedgehog protein (Shh); assay: Sonic hedgehog microarray binding compounds – biochemical, small-molecule microarray, 635/667 nm fluorescence, primary screen (AID 1151); conditions: 635 nm fluorescence, higher = more signal;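 further: Shh protein binding to compounds spotted on small-molecule microarray slides; score combines spot fluorescence intensity with signal-to-noise across triplicate slides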
SMILES,composite z-score [1],composite z-score [2],composite z-score [3],composite z-score [4],composite z-score [5],composite z-score [6],z-score [7],composite z-score (Lefty1),composite z-score [8],z-score [9],composite z-score [10],z-score [11],z-score [12],z-score [13],z-score [14],composite z-score [15],composite z-score [16],composite z-score (Torsin-1A (Homo sapiens) [17]),composite z-score (Torsin-1A (Homo sapiens) [18]),composite z-score [19]
CCOC(=O)C1=CCC(c2ccccc2)N(S(=O)(=O)CC[Si](C)(C)C)C1 (stereo not given),0.149,-0.401,0.384,-0.325,-0.172,-0.617,3.06,-0.503,0.0225,1.2 (inactive),-0.386,-4.87 (inactive),-0.296 (inactive),-0.322 (inactive),0.497 (inactive),-0.192,-0.363,1.04,0.673,-0.302
COCCOC(=O)N1C(=O)[C@@]2(c3cc(C#CC4=CCCCC4)ccc31)[C@H](C(N)=O)[C@H]1C(=O)O[C@H](c3ccccc3)[C@H](c3ccccc3)N1[C@@H]2c1ccc(OCCO)cc1,2.26,1.21,0.797,0.938,0.371,0.925,-1.65,0.517,0.773,-1.8 (inactive),0.14,-4.37 (inactive),-1.72 (inactive),-0.195 (inactive),-0.327 (inactive),-0.602,-0.406,0.394,0.644,1.02
COCCOC(=O)N1C(=O)[C@@]2(c3ccccc31)[C@H](c1ccc(O)cc1)N1[C@H](c3ccccc3)[C@H](c3ccccc3)OC(=O)[C@H]1[C@@H]2C(=O)NC[C@H](O)c1ccccc1,2.08,1.2,-0.0504,0.068,0.532,-0.104,-0.767,0.282,0.0324,0.733 (inactive),-0.0136,-1.03 (inactive),0.494 (inactive),0.595 (inactive),1.31 (inactive),-0.551,0.0051,0.849,0.805,0.474
COc1ccc(C(=O)Nc2ccc(CN3C(=O)[C@@]4(O[C@@H](CC(=O)N5CCC[C@H]5CO)[C@H]([Si](C)(C)c5ccc(OC)cc5)[C@H]4C)c4ccccc43)cc2)cc1,-0.271,1.2,1.02,0.655,1.33,1.68,3.25,1.21,0.763,-2.38 (inactive),0.553,-1.38 (inactive),-1.34 (inactive),1.88 (inactive),-0.0184 (inactive),0.648,0.0074,0.826,0.797,1.66
CCOC(=O)C[C@H]1[C@H](OC(=O)c2ccc(C(=O)c3ccccc3)cc2)[C@@H](NC(=O)c2ccc(-c3ccccc3)cc2)c2cc(OCCCO)ccc2N1C(=O)c1ccccc1,0.256,0.87,0.644,0.803,0.559,0.59,-0.187,0.712,0.131,-0.265 (inactive),0.0074,0.294 (inactive),0.0763 (inactive),0.0035 (inactive),-0.254 (inactive),1.11,-0.128,0.117,0.311,1.08
Cc1ccc(S[C@]2(C(=O)NCC(F)(F)F)CC(=O)N(C(C)C)[C@@H]2c2ccc(CO)cc2I)cc1,-1.45,-0.68,-0.188,-1.11,-0.366,0.0888,0.758,-1.13,-0.86,-1.01 (inactive),0.0446,-1.53 (inactive),0.111 (inactive),0.118 (inactive),0.725 (inactive),-0.563,-0.128,-0.846,-0.474,-0.594
CCCCC=C[C@@H](NC(=O)Oc1cccc(C(F)(F)F)c1)c1ccccc1,0.291,1.21,0.0053,1.01,0.572,1.63,-1.68,-0.0322,1.15,1.52 (inactive),1.61,-3.46 (inactive),-0.721 (inactive),0.201 (inactive),0.0897 (inactive),1.84,0.996,0.961,0.947,-0.629
CN1C(=O)C2C=CC(C(O)Cc3ccccc3)N(Nc3ccccc3)C2C1=O (stereo not given),1.61,0.257,0.385,0.944,0.27,-0.408,-0.375,-0.0697,1.12,-0.492 (inactive),-0.0943,0.329 (inactive),-1.16 (inactive),0.626 (inactive),0.0426 (inactive),0.996,0.0622,0.279,0.444,-0.52
C#CCN(Cc1ccccc1Br)C(/C=C/c1ccccc1)CO (stereo not given),0.448,-0.265,-0.102,-0.171,-0.523,0.774,-1.01,0.0437,-0.618,0.0615 (inactive),-0.15,-4.79 (inactive),0.825 (inactive),5.19 (inactive),-1.04 (inactive),-0.175,-0.283,0.0428,-0.653,-0.0683
C=CCC(OC(C)=O)[C@@H]1[C@@H](N(Cc2ccc(-c3ccccc3)cc2)C(=O)Cc2ccc(F)cc2)c2cc(OCCCO)ccc2N1C(=O)c1ccc(-c2ccccc2)cc1 (stereo not given in full),-0.414,-1.03,-0.0744,0.259,0.267,-0.297,0.796,-0.0123,-0.217,1.03 (inactive),-0.163,-1.13 (inactive),-0.757 (inactive),-1.23 (inactive),-0.0988 (inactive),0.711,-0.157,-0.628,-0.222,0.249
